G9a inh: blocks human histone lysine methyltransferase G9a; Q96KQ7; G9a H3K9 monomethylation, AlphaScreen, 2 h; Potency, µM (top dose mostly 102 µM), for the others: at the highest dose activity, negative = inhibition, most hits filed as inhibitors; 350,000 compounds, 8.8% hits; further: on the % scale 0 is the no-effect control and ±100 the full control effect; nearly all actives have a fitted effect of over 75% in size
Target sequence (Q96KQ7 913-1193 limits assumed): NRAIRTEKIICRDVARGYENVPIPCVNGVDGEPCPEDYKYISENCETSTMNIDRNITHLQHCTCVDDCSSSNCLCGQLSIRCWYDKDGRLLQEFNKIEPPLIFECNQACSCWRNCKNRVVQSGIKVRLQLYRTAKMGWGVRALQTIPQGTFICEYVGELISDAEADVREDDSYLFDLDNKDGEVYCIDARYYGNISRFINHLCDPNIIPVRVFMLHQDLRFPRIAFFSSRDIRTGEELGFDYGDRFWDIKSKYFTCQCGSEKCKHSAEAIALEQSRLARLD
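AlphaScreen read-out: biotin-H3K9 peptide (500 nM) methylation by 20 nM enzyme with 20 uM SAM, 2 h at room temperature after 15 min compound preincubation; anti-monomethyl H3K9 antibody plus donor/acceptor beads, 10 min dark.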
HP1b binding inh: HP1-beta chromodomain-methylated histone interaction inhibition; AID 540317; 390,000 compounds, 0.56% hits; AlphaScreen HP1-beta / biotin-H3K9me3 peptide binding; Potency, µM (series often up to 114 µM), for inactives: at the top dose activity change, negative = inhibition, most hits filed as inhibitors; P83916; further: nearly all actives have a fitted effect of over 70% in size
Target sequence (P83916 whole entry, looked up): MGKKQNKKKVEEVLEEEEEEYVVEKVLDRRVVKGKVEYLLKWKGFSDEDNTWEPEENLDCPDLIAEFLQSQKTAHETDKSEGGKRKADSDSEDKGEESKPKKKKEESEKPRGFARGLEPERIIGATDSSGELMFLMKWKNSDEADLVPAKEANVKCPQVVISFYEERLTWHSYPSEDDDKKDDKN
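HP1-beta protein (50 nM final) preincubated 30 min at room temperature with biotinylated H3(1-18)K9me3 peptide (50 nM) in PBS pH 7.4, 0.01% Tween-20, then compound added for 30 min. AlphaScreen streptavidin donor/nickel chelate acceptor beads (10 ug/mL final), 30 min dark, luminescence read.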
JMJD2A Tudor inh: JMJD2A Tudor domain (human) inhibition. AID 504339. Potency, µM (top dose mostly 114 µM), for inactives: at the top dose activity change, negative = inhibition, actives largely listed as inhibitors. O75164. 390,000 compounds, 4.4% hits. AlphaScreen JMJD2A-Tudor / H3K4me3 peptide binding; further: on the % scale 0 is the no-effect control and ±100 the full control effect; nearly all actives have a fitted effect of over 50% in size
Sfp PPTase inh: inhibitors of Bacillus subtilis Sfp phosphopantetheinyl transferase; AID 1490; 310,000 compounds, 3.5% hits; Biochemical Sfp PPTase activity, qHTS; Q9F4F7; Potency, µM, for inactives: largest response in the series, negative = inhibition, most hits filed as inhibitors;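 further: the enzyme is Sfp with the accession as filed and its product quenches rhodamine fluorescence; 0% = enzyme reaction without inhibitor and -100% = no enzyme wells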
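Reaction rates are the 30-min fluorescence difference (ex 525, em 598 nm) in wells containing 15 nM Sfp, 5 uM rhodamine-CoA and 12.5 uM BHQ-2-YbbR at pH 7.6 with 10 mM MgCl2.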
PLK1 PBD inh: blocks phosphopeptide binding to human PLK1 polo-box domain; Plk1 PBD binding of FITC phosphopeptide, fluorescence polarization; Potency, µM, for the others: max response, negative = inhibition, usual class: inhibitors; 360,000 compounds, 2.8% hits; AID 720504; further: series mostly up to about 57 µM; on the % scale 0 is the no-effect control and ±100 the full control effect; nearly all actives have a fitted effect of over 65% in size
BAZ2B inh: inhibitors of human BAZ2B bromodomain; AlphaScreen BAZ2B-H3K14Ac peptide displacement; Q9UIF8; 360,000 compounds, 4.4% hits; AID 504333; Potency, µM (titrated, usually from 114 µM), without a hit: at the highest dose activity change, negative = inhibition, actives largely listed as inhibitors; further: on the % scale 0 is the no-effect control and ±100 the full control effect; nearly all actives have a fitted effect of over 60% in size
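Complex of BAZ2B and biotin-H3K14Ac (50 nM apiece) forms over 30 min at RT, then faces library compounds up to 110 uM for another 30 min; AlphaScreen beads added, 20 min dark incubation, luminescence read.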
* marks the source's active call; other numbers are inactive results; u = inconclusive; x = no result shown; ! = not confirmed by another sample; [ ] = dose if it differs, or a comment. The list is not random: actives were taken first. Their share in the collection is about 12%. The call rests on the fitted dose curve; in most records, active means well fitted curve in the direction sought with a large enough effect; inconclusive means small, poorly fitted or top-dose-only effect, or another doubt; inactive means no such curve, though single readings can be large; an effect the other way counts as inactive or inconclusive. Potency means the concentration at half of the fitted maximal effect.

SMILES	G9a inh	HP1b binding inh	JMJD2A Tudor inh	Sfp PPTase inh	PLK1 PBD inh	BAZ2B inh
COc1ccc(NC(=O)Cn2ccn(-c3ccccc3)c(=O)c2=O)cc1	u	23%	-15%	x	x	-24%
COc1ccc(-n2c(Cc3cccn3C)nnc2SCC(=O)N2CCOCC2)cc1	71µM*	27%	-25%	2%	-7%	-6%
COc1ccc(N2CCN(C(=O)C3CCCN(S(=O)(=O)c4ccc(F)cc4)C3)CC2)cc1 (stereo not given)	x	-17%	-32%	-15%	-5%	40µM*
COC(=O)c1cc2occc2n1Cc1nc(-c2ccc(Cl)cc2)oc1C	-6%[59 µM]	29%	-2%	-3%	30µM*	-2%
CCN1CCCC1CNC(=O)c1cc([N+](=O)[O-])c(N(C)C)cc1OC (stereo not given)	1%	32%	-25%	14%	-15%	6%
COc1ccc(CNC(=O)CCc2nnc3ccc(NCCCN4CCCC4=O)nn23)cc1	5%	41%	-8%	11%	1%	-5%[57.1 µM]
Cc1cccc(Nc2nnc(SCC(=O)c3ccc(Br)s3)s2)c1C	4.5µM*	26%	-13%	6%	-27%	-36%
Cc1ccc(OCCOCCOc2cccc3cccnc23)c(Br)c1	14%	u	-1%[57.1 µM]	-8%	27µM*	9%
CCOC(=O)C1=C(COC(=O)CC(C)c2ccccc2)NC(=O)NC1C (stereo not given)	10%[12.7 µM]	51%	-3%	x	-1%	8%
COc1ccc(Br)cc1/C=N/NC(=O)CN1CCCCC1	x	26%	1%	6%	5%	2%
Cc1cc(O)ccc1Nc1nc(-c2cccs2)cs1	45µM*	-16%	u	-18%	-27%	u
CC(=O)OC1CC[C@@]2(C)C3=CC(=O)[C@]4(C)C(CC5OC6(OCC(C)CC6Br)C(C)C54)C3CC[C@H]2C1 (stereo not given in full)	x	x	x	10%	x	x
O=C(O)Cc1cc(I)c(Oc2cc(I)c(O)c(I)c2)c(I)c1	x	x	x	0%	x	x
CCN(C(=O)CSc1nncn1-c1ccccc1)c1c(N)n(Cc2ccccc2)c(=O)[nH]c1=O	u	13%	-9%	9%	-7%	-2%
O=C(NCc1ccccc1)c1ccc2c(=O)[nH]c3c(C(=O)NCC4CCCO4)sc(=S)n3c2c1 (stereo not given)	45µM*	u	u	-16%	u	40µM*
O=C(Oc1cccc2cccnc12)c1cccc([N+](=O)[O-])c1	9%	2%	50µM*	1%	-3%	16µM*
Cc1ccc(/C([O-])=C(/C(=S)Nc2ccc(SC(F)F)cc2)[n+]2ccccc2)cc1[N+](=O)[O-]	22µM*	-21%	u	13µM*	-26%	u
Cc1cc(F)ccc1S(=O)(=O)Nc1ccc(O)c(Sc2ncn[nH]2)c1	40µM*	-6%	-29%	u	-24%	-1%
CCC(=O)N1c2ccccc2CC1C(=O)NCCCN1CCN(c2cc(C)ccc2C)CC1 (stereo not given)	10%[59 µM]	55%	-29%	x	x	-22%
O=C(CN1CCN(c2cccc(Cl)c2)CC1)Nc1nccs1	40µM*	23%	-6%	6%	-1%	u
Clc1ccc(C2=Nn3c(nnc3-c3cccs3)SC2)cc1	-39%[59 µM]	-3%	-27%[57.1 µM]	15%	u	-17%
Cc1nn(CCC(N)=S)c2nc(-c3cccs3)cc(C(F)(F)F)c12	10µM*	-20%	-10%	22µM*	11µM*	-20%
O=C(NCCc1ccc(Cl)cc1Cl)c1cccnc1	-3%	u	-11%	1%	1%	-4%
CCn1cnc2sc(C(=O)N(Cc3ccc(N(C)C)cc3)Cc3ccco3)c(C)c2c1=O	16µM*	35µM*	50µM*	u	4%	45µM*
CC(=O)Nc1ccc(NC(=O)c2c(C)nn(-c3ccccc3)c2-n2cccc2)cc1	-3%[59 µM]	3%	-25%	x	x	-6%
SMILES	G9a inh	HP1b binding inh	JMJD2A Tudor inh	Sfp PPTase inh	PLK1 PBD inh	BAZ2B inh
CCOC(=O)[C@]12CCCC=C1N(CCC1=CCCCC1)C(=O)[C@H](CC(=O)NCc1cccc(C(F)(F)F)c1)C2	x	x	x	x	-3%	x
COc1ccccc1NC(=O)CN(C)S(=O)(=O)c1ccc2c(c1)c(=O)n(C)c(=O)n2C	2%[59 µM]	12%	-17%	x	x	-4%
Oc1ccc(-c2ccccc2)cc1CN1CCCCCC1	-2%[2.33 µM]	51%	-11%	89µM*	-14%	5%
CC(=O)N1CCN(C(=O)CSc2nc3c(cnn3-c3ccccc3)c(=O)[nH]2)CC1	-38%	28%	8%	12%	-4%	-7%
CC12COC3(C(=O)Nc4ccc5ccccc5c4)CC1CCC32C (stereo not given)	32%	46%	1%	0%	7%	1%
Cc1ccc(NC(=O)C(Cc2ccccc2)NS(=O)(=O)c2ccc3c(c2)c(=O)n(C)c(=O)n3C)c(C)c1 (stereo not given)	-37%[59 µM]	22%	-12%	x	x	-14%
Cc1cc(C)c(C)c(S(=O)(=O)NCc2ccc(C(=O)N3CCN(C)CC3)cc2)c1C	-36%	22%	-5%	3%	4%	24%
CCn1c(-c2ccc(F)cc2)n[nH]c1=S	u	25%	5µM*	-25%	-13%	10%
COc1ccc(S(=O)(=O)Cc2ccc(C(=O)N3CCc4ccccc4C3)o2)cc1	u	48%	u	-11%	-5%	-3%
CC(C)(C)C(=O)N1CCn2c1nc1ccccc12	21%	-3%	-14%	9%	0%	56µM*
COc1cc(N=Nc2ccc3ccccc3c2)ccc1O	-47%[12.7 µM]	u	40µM*	5%	4%	25µM*
COC(=O)C1=C(C)N(c2cc(Cl)cc(Cl)c2)C(=O)C1	45µM*	11%	-20%	3%	-20%	-4%
CN(C)CCC(=O)c1ccc(Cl)cc1	6.3µM*	18%	-8%[57.1 µM]	-4%	4.2µM*	-3%
CCN1C(=O)[C@H]2[C@H]3[C@H](O)[C@H](O)C/C(=N/OC/C=C(\C)CCC=C(C)C)[C@@H]3CC[C@@H]2C1=O	x	x	x	18%	x	x
COc1ccc(OCCC(=O)OCC(=O)Nc2cccc(S(=O)(=O)N3CCCCC3)c2)cc1	x	13%	-26%	x	-8%	x
COc1cc(NC(=O)C(OC(=O)CNC(=O)c2ccccc2)c2ccccc2)c(OC)cc1Cl (stereo not given)	x	x	-27%	x	x	x
Clc1ccc(-c2nc3ccccn3c2CN2CCCCC2)cc1	-27%	12%	-16%	9%	-11%	-32%
CN1CCN(CCCNc2c(C=O)c(=O)[nH]c3ccccc23)CC1	u	34%	-27%	13%	-19%	-31%
